Compound activity from PubChem BioAssay.
Gli-Sufu antag: Gli-Sufu pathway antagonists, primary screen, luciferase luminescence, Sufu-KO-LIGHT cells, uHTS. Sufu-KO-LIGHT fibroblasts, Gli luciferase reporter luminescence. inhibition, % at 5 µM. 340,000 compounds, 0.74% hits. AID 588413, 2011;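 active means inhibition above about 55%, limit read from the data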;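 further: 0% = DMSO-treated cells and 100% = wells with medium but no cells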
697 NFkB inh: inhibitors of PMA/ionomycin-induced NF-kB reporter, 697 cells, primary screen, B-cell NF-kB inhibitor project, cell-based, luminescence, uHTS | 697 B-cell NF-kB luciferase reporter, 16 h | inhibition, % at 4 µM | 330,000 compounds, 0.33% hits | AID 435022, 2010; in the data active means inhibition above about 35%
Mdm2-MdmX inh: inhibitors of human Mdm2-MdmX association, primary screen, cell-based, luminescence, split luciferase, SaOS-2, uHTS; Protein Mdm4 (Homo sapiens) + E3 ubiquitin-protein ligase Mdm2 (Homo sapiens), …; inhibition, % at 8 µM; 330,000 compounds, 3% hits; SaOS-2 split-luciferase Mdm2/MdmX complementation;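 active means inhibition of at least 50% at 8 µM in the primary screen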
Target sequence (O15151 whole entry, looked up): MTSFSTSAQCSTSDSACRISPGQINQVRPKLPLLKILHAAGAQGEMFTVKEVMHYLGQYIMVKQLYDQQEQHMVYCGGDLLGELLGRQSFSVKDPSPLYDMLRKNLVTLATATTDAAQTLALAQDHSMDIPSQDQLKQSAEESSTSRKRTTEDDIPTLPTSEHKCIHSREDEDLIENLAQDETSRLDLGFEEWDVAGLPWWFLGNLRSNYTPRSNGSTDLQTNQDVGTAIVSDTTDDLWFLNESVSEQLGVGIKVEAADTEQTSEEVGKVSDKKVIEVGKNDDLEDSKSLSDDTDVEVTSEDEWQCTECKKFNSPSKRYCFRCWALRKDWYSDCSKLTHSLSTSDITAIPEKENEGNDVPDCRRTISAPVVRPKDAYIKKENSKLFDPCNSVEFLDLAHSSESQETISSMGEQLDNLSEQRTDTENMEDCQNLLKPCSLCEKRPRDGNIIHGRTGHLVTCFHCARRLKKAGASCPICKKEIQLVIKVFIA
Target sequence (Q00987 whole entry, looked up): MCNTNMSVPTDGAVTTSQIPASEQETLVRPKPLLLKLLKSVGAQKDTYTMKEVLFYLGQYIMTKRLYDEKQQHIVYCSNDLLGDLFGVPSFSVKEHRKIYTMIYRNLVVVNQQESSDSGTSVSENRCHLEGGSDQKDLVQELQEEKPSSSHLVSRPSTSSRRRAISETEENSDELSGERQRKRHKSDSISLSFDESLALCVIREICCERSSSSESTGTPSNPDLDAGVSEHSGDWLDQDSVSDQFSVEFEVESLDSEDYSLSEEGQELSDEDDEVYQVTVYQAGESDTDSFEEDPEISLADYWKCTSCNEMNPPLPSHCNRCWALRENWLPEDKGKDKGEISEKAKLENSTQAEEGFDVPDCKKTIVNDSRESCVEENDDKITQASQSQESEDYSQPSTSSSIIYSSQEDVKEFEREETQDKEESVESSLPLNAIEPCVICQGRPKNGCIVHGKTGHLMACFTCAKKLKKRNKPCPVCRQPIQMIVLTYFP
KLF5 inhibitor: KLF5 expression inhibitors, primary screen, DLD-1 cells, luminescence; inhibition, % at 5 µM; 290,000 compounds, 0.23% hits; DLD-1 KLF5 promoter-luciferase reporter;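 active means inhibition above a per-plate limit of that plate's mean compound inhibition plus 3 SD, cut at about 60% in these data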;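 further: 0% = DMSO wells and 100% = LY294002 at 200 µM; higher means less KLF5 promoter-driven luciferase light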
Jurkat NFkB inh: inhibitors of induced NF-kB luciferase reporter, primary screen, TCR NF-kB activation inhibitor project, cell-based, luminescence, uHTS; Jurkat, PMA/ionomycin-induced NF-kB luciferase reporter; inhibition, % at 4 µM; 330,000 compounds, 0.53% hits; AID 435003, 2010; in the data active means inhibition above about 50%
aSyn 5UTR inh: MLPCN primary screen, SNCA 5' untranslated region; 300,000 compounds, 0.82% hits; inhibition, % (tested at 7.5 µM); alpha-synuclein 5'UTR reporter, inhibitor activity; in the data active means inhibition above about 60%;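 further: H4 neuroglioblastoma cells stably carrying SNCA 5'UTR luciferase fusion; 0% = DMSO wells and 100% = positive control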
Mdm2-MdmX conf: Mdm2-MdmX complex disruptors, retested hits, confirmation, luminescence, single concentration. 10,000 compounds, 55% hits. shares compounds with Mdm2-MdmX inh. Mdm2-MdmX binding, luminescent assay. inhibition, % at 8 µM; in the data active means inhibition above about 40%
Full FLuc ctr: full-length luciferase signal inhibition, confirmation, counter-screen for Mdm2/MdmX interaction inhibitor project, cell-based, single concentration, SaOS-2 | SaOS-2 full-length luciferase counterscreen, luminescence | inhibition, % at 8 µM | AID 504607, 2011 | 6,200 compounds, 77% hits | shares compounds with Mdm2-MdmX inh;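 active means mean inhibition at 8 µM reaching about 37%, which flags the compound as non-specific, limit read from the data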;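 further: p53-null SaOS-2 cells with luciferase driven by a doxycycline-inducible promoter; compound on cells about two nights before reading with doxycycline added after day one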
The depositor's hits bear a star; u = inconclusive; x = no result given. Shown are actives, neighbours in structure and some others; about 4.1% of the full set was active somewhere.

SMILES | Gli-Sufu antag | 697 NFkB inh | Mdm2-MdmX inh | KLF5 inhibitor | Jurkat NFkB inh | aSyn 5UTR inh | Mdm2-MdmX conf | Full FLuc ctr
CCN(CC(=O)Nc1ccccc1C(F)(F)F)C(=O)c1ccccc1OCc1ccc(F)cc1 | 6 | x | x | x | x | x | x | x
Cc1ccn2c(NCc3ccccc3)c(-c3cccc(SC4CCCCC4)c3)nc2c1 | 3 | 4 | 58* | x | 14 | x | -2 | x
COc1cc(C(=O)OCC(=O)c2cc(C)n(CC3CCCO3)c2C)ccc1OCC(=O)N1CCOCC1 (stereo not given) | -2 | -5 | 5 | x | 9 | -26 | x | x
CN(C)CCCN(C(=O)c1cc(-c2cccs2)nc2ccccc12)c1nc2ccc(F)cc2s1 | 3 | 14 | 100* | -35 | 18 | 99* | 57* | 68*
Cc1ccc(NC(=O)c2ccccc2O)cc1 | 2 | -213 | -142 | -141 | -97 | -37 | x | x
Cc1cc(C)c(-c2csc(NC(=O)/C=C/c3cccs3)n2)c(C)c1 | 0 | 1 | 70* | -5 | 22 | u | 61* | 72*
NC1=NC[C@@H](CC2CCCCC2)N1CCc1cc(C(F)(F)F)cc(C(F)(F)F)c1 | 9 | -16 | 99* | x | 8 | x | 100* | 51*
Cc1ccc(C)c(N2CCN(C(=O)CNS(=O)(=O)c3cccs3)CC2)c1 | -3 | 7 | -18 | -40 | 7 | 9 | x | x
Cc1cc(SCC(=O)N/N=C/c2ccc(O)cc2O)nc2ccccc12 | 16 | -56 | 74* | 42 | 7 | u | 73* | 32
O=C(OCC(=O)c1ccc[nH]1)c1ccc(C(F)(F)F)cc1 | 9 | 10 | -15 | x | 3 | x | x | x
COC(=O)[C@@]1(C)[C@H]2C(=O)N(Cc3ccccc3)C(=O)[C@H]2[C@H]2CN=C(SCc3ccc(C#N)cc3)N21 | -4 | -16 | 71* | x | x | x | 70* | 51*
NS(=O)(=O)c1ccc(CCNC(=O)c2cc(-c3ccccn3)nc3ccc(Br)cc23)cc1 | 3 | 17 | 77* | -10 | -7 | 16 | 16 | x
COc1cc(Br)c(/C=C/c2ccc3cccc(O)c3n2)cc1OC | -2 | 2 | 74* | -32 | -8 | 8 | 52* | 47*
COCc1cc(C)nc(OCC(=O)N/N=C/c2ccco2)c1C#N | 0 | 21 | -13 | -12 | -3 | 34 | x | x
Cc1cccc(Nc2nnc(-c3ccc(N4CCOCC4)c([N+](=O)[O-])c3)c3ccccc23)c1 | 27 | -4 | 60* | -11 | 12 | 33 | 37 | 84*
O=C(NCCc1ccccc1)C1CCC(Cn2c(=O)c3ccccc3n(Cc3cccc(Cl)c3)c2=O)CC1 (stereo not given) | -6 | 11 | 54* | x | 13 | 3 | 0 | x
COc1cccc(CNCc2cccnc2)c1OCc1ccccc1 | x | -5 | -6 | -36 | 22 | 14 | x | x
Cc1oc(-c2ccccc2)nc1CC(=O)O | 0 | -1 | -2 | -47 | -13 | -47 | x | x
CCCCC1C(=O)N(c2ccccc2)N(c2ccc(O)cc2)C1=O (stereo not given) | 9 | -48 | 98* | x | 16 | x | 36 | 8
COc1ccc(-c2nn(-c3ccccc3)cc2C(=O)NC2CCCCC2C)cc1 (stereo not given) | 8 | 11 | 74* | x | -7 | -8 | 29 | x
COc1ccc(-c2cc(-c3ccccc3)nc(N)n2)c(O)c1 | 12 | x | x | x | x | x | x | x
Cc1nnsc1S(=O)c1ccc(Cl)c(Cl)c1 (stereo not given) | 6 | 2 | 30 | -17 | 7 | -89 | x | x
O=C(NC1CCCCC1)C(c1ccco1)N(CCc1ccccc1)C(=O)C(F)(F)F (stereo not given) | 0 | 16 | 11 | 4 | 9 | -21 | x | x
